Results reported in PubChem BioAssay (Tox21).
Records with an inconclusive call do not appear. Calls of active or inactive are those of the source. Unless noted, the call rests on the fitted dose curve; in most records, active means well fitted curve in the direction sought with a large enough effect in the repeat runs; inconclusive means weak or mixed curves; inactive means no such curve, though single readings can be large; an effect the other way counts as inactive or inconclusive.

How the values were obtained:
[1] = target: Thyrotropin receptor (Homo sapiens) (UniProt P16473); experiment: qHTS assay to identify small molecule agonists of the thyroid stimulating hormone receptor (TSHR) signaling pathway (AID 1224843; calls by dose curve; further: nearly all actives have a fitted effect of over 45% in size)
Thyrotropin receptor (Homo sapiens), sequence (P16473 whole entry, looked up): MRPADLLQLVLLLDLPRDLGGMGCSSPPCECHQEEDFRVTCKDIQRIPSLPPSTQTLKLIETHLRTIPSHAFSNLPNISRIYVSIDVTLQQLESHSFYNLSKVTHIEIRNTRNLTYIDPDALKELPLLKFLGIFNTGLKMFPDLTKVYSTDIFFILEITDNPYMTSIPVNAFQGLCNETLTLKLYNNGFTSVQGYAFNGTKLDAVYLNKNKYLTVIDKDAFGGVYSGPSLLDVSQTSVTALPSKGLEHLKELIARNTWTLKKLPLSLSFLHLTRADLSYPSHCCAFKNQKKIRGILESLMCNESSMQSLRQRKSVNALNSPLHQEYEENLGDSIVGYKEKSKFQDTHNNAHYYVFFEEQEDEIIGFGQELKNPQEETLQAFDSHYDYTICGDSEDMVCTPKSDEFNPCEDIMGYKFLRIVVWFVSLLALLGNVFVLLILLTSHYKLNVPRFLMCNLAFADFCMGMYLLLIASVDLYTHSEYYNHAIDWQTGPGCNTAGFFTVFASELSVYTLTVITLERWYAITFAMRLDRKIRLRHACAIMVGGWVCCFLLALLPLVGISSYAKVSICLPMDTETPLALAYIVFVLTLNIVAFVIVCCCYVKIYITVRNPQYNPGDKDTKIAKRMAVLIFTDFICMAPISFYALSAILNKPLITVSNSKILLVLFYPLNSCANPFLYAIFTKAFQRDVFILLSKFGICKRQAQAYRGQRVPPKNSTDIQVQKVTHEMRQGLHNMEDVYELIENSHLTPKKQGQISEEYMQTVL
Procedure, shortened: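 TSHR-expressing HEK293 cells (800 per well) were exposed to compounds for 30 min at room temperature. cAMP was then detected by HTRF competition with cAMP-d2 and anti-cAMP cryptate, read after 1 h at room temperature. Fifteen concentrations, triplicate.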

[2] = qHTS assay to identify small molecule agonists of the hypoxia (HIF-1) signaling pathway - cell viability counter screen (AID 1224844; calls by dose curve; further: nearly all actives have a fitted effect of over 50% in size)
Procedure, shortened: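 ME-180 HRE-bla cells, 2,000/well, 0.5% dialyzed FBS; 5 hr settle, 17 hr compound at 37C/5% CO2; CCF4-AM reporter read first, then CellTiter-Glo luminescence after 30 min RT.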

[3] = qHTS assay to identify small molecule agonists of H2AX (AID 1224845; active means well fitted activation curve with a large enough effect in the signal ratio in the repeat runs, not every such curve was filed as active; the % refers to the signal ratio)
Procedure, shortened: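 Wild-type CHO-K1 cells plated overnight, then exposed 3 hr at 37C to compounds at 15 concentrations (0.76% DMSO). Lysed, then HTRF anti-pH2AX(S139)-cryptate/anti-H2AX-d2 detection after 24 hr at room temperature; emissions 665 and 620 nm.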

[4] = qHTS assay to identify small molecule agonists of the hypoxia (HIF-1) signaling pathway (AID 1224846; active means well fitted activation curve with a large enough effect in the signal ratio in the repeat runs, not every such curve was filed as active; the % refers to the signal ratio)
Procedure, shortened: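 Cell line: CellSensor HRE-bla ME-180; 2,000 cells/well; 0.5% dialyzed FBS; 5 h preincubation; DMSO compound pin transfer; 17 h, 37C, 5% CO2; CCF4-AM added; bla FRET signal scored for activation.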

[5] = qHTS assay to identify small molecule agonists of H2AX - cell viability counter screen (AID 1224847; calls by dose curve; further: top concentration of the series differs between compounds; nearly all actives have a fitted effect of over 30% in size)
Procedure, shortened: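 Wild-type CHO-K1 cells (10% FBS medium) were plated overnight at 37C, exposed to compounds at 15 concentrations for 3 hr at 37C (0.76% DMSO final), and viability was read as CellTiter-Glo luminescence after 30 min at room temperature.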

[6] = qHTS assay to identify small molecule antagonists of the estrogen related receptor (ERR) signaling pathway from Tox21 library (AID 1224848); further: nearly all actives have a fitted effect of over 50% in size
Procedure, shortened: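 Cells: ERR line, 2,000/well; 6 h preincubation 37 C/5% CO2. Cpd in DMSO via pin tool; 18 h, 37 C. ONE-Glo, 30 min RT, luminescence.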

[7] = qHTS assay to identify small molecule agonists of the estrogen related receptor (ERR) signaling pathway from Tox21 library (AID 1224849; calls by dose curve; further: nearly all actives have a fitted effect of over 15% in size); conditions: ERR reporter cell line, ONE-Glo luciferase, 18 h; at 92.4 µM (top of the series) unless noted
Procedure, shortened: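 ERR cells, 6 h pre-incubation 37 C/5% CO2; cpd in DMSO pinned; 18 h 37 C; ONE-Glo added, 30 min RT; luminescence read. Agonist mode, qHTS.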

[8] = qHTS RealTime-Glo MT Cell Viability Assay in HepG2 cells - 24 hour (AID 1224867); further: nearly all actives have a fitted effect of over 50% in size
Procedure, shortened: (§1)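 Cell number in HepG2 cultures estimated from NanoLuc luminescence generated by metabolic reduction of a prosubstrate by living cells. The homogeneous, nonlytic format allowed repeated reads at 0, 8, 16, 24, 32 and 40 h of compound exposure.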

[9] = qHTS RealTime-Glo MT Cell Viability Assay in HEK293 cells - 32 hour (AID 1224868); further: top concentration of the series differs between compounds; nearly all actives have a fitted effect of over 50% in size
Procedure, shortened: (§2)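 Homogeneous bioluminescent viability format in HEK293 cells (600 cells/well). Following 5 h at 37 C/5% CO2, 23 nL compound was pintooled; the signal was measured repeatedly during 40 h incubation.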

[10] = A CellTox Green Cytotoxicity Assay to monitor cytotoxicity in HEK293 cells - 0 hour (AID 1224869); further: nearly all actives have a fitted effect of over 50% in size
Procedure, shortened: (§3)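 Nonlytic real-time cytotoxicity: HEK293 + CellTox Green reagent plated, 5 h preincubation, pintool compound addition (23 nL in DMSO), 37 C for 40 h, fluorescence measured at successive time points.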

[11] = A CellTox Green Cytotoxicity Assay to monitor cytotoxicity in HEK293 cells - 40 hour (AID 1224871); further: nearly all actives have a fitted effect of over 45% in size
Procedure, shortened: as §3

[12] = qHTS RealTime-Glo MT Cell Viability Assay in HEK293 cells - 16 hour (AID 1224872)
Procedure, shortened: as §2

[13] = qHTS RealTime-Glo MT Cell Viability Assay in HepG2 cells - 8 hour (AID 1224873); further: nearly all actives have a fitted effect of over 55% in size
Procedure, shortened: (§4)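 HepG2 cells mixed with RealTime-Glo MT reagents (NanoLuc plus cell-permeant prosubstrate) were seeded at 600 cells/well, incubated 5 h at 37 C/5% CO2, then pinned with compounds in DMSO; nonlytic luminescence tracked viability during 40 h treatment.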

[14] = qHTS RealTime-Glo MT Cell Viability Assay in HEK293 cells - 40 hour (AID 1224874); conditions: RealTime-Glo luminescence; max response: active compounds read low; further: nearly all actives have a fitted effect of over 50% in size
Procedure, shortened: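 Cells were seeded together with NanoLuc luciferase and a prosubstrate that viable cells reduce to a luciferase substrate. After a 5 h incubation at 37 C/5% CO2, compounds were added and luminescence was measured repeatedly during 40 h of treatment.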

[15] = A CellTox Green Cytotoxicity Assay to monitor cytotoxicity in HEK293 cells - 24 hour (AID 1224875); further: nearly all actives have a fitted effect of over 45% in size
Procedure, shortened: as §3

[16] = A CellTox Green Cytotoxicity Assay to monitor cytotoxicity in HepG2 cells - 16 hour (AID 1224876); further: nearly all actives have a fitted effect of over 45% in size
Procedure, shortened: (§5)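 Read-out is fluorescence of a cyanine dye excluded from live cells that stains DNA of dead HepG2 cells, with signal proportional to cytotoxicity. Plates were read at 0, 8, 16, 24, 32 and 40 h after compound addition.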

[17] = qHTS RealTime-Glo MT Cell Viability Assay in HepG2 cells - 32 hour (AID 1224877); further: nearly all actives have a fitted effect of over 55% in size
Procedure, shortened: as §1

[18] = A CellTox Green Cytotoxicity Assay to monitor cytotoxicity in HepG2 cells - 24 hour (AID 1224878); further: nearly all actives have a fitted effect of over 45% in size
Procedure, shortened: as §5

[19] = A CellTox Green Cytotoxicity Assay to monitor cytotoxicity in HepG2 cells - 40 hour (AID 1224879); further: nearly all actives have a fitted effect of over 40% in size
Procedure, shortened: as §5

[20] = qHTS RealTime-Glo MT Cell Viability Assay in HepG2 cells - 40 hour (AID 1224870); further: nearly all actives have a fitted effect of over 50% in size
Procedure, shortened: as §4
On the % scale 0 is the no-effect control and ±100 the full control effect.

CCCCC1CCC(=O)O1 (centres undefined)
inactive: Potency [1] | Potency [2] | Potency [3] | outcome [4] | Potency [5] | Potency [6] | activity change, positive = activation [7] -0.824% | Potency [8] | Potency [9] | Potency [10] | Potency [11] | Potency [12] | outcome [13] | max response [14] -3.25% | Potency [15] | Potency [16] | Potency [17] | Potency [18] | Potency [19]

CCCCCCCCCC/C=C/C#N
inactive: Potency [1] | Potency [2] | Potency [3] | outcome [4] | Potency [5] | Potency [6] | activity change, positive = activation [7] -1.03% | Potency [8] | Potency [9] | Potency [10] | Potency [20] | Potency [11] | Potency [12] | outcome [13] | max response [14] 4.49% | Potency [15] | Potency [16] | Potency [17] | Potency [18] | Potency [19]

CCOC(=O)c1cc(=O)c2c(OCC(COc3cccc4oc(C(=O)OCC)cc(=O)c34)OC(=O)[C@@H](N)CCCCN)cccc2o1
inactive: Potency [1] | Potency [2] | Potency [3] | outcome [4] | Potency [5] | Potency [6] | activity change, positive = activation [7] 8.23% [at 42.5 µM] | Potency [8] | Potency [9] | Potency [10] | Potency [20] | Potency [11] | Potency [12] | outcome [13] | max response [14] 3.47% | Potency [15] | Potency [16] | Potency [17] | Potency [19]

CO[Si](C)(C)OC
inactive: Potency [1] | Potency [2] | Potency [3] | outcome [4] | Potency [5] | Potency [6] | activity change, positive = activation [7] 4.8% | Potency [8] | Potency [9] | Potency [10] | Potency [11] | Potency [12] | outcome [13] | max response [14] -0.595% | Potency [15] | Potency [16] | Potency [17] | Potency [18] | Potency [19]

CC(C)C[C@H](NC(=O)OCC1c2ccccc2-c2ccccc21)C(=O)O
inactive: Potency [1] | Potency [2] | Potency [3] | outcome [4] | Potency [5] | Potency [6] | Potency [8] | Potency [9] | Potency [20] | Potency [11] | Potency [12] | outcome [13] | max response [14] -12.9% | Potency [15] | Potency [16] | Potency [17] | Potency [18] | Potency [19]
active: activity change, positive = activation [7] 147%

NCCC(O)(P(=O)(O)O)P(=O)(O)O
inactive: Potency [1] | Potency [2] | Potency [3] | outcome [4] | Potency [5] | Potency [6] | activity change, positive = activation [7] 4.61% [at 42.5 µM] | Potency [8] | Potency [9] | Potency [10] | Potency [20] | Potency [11] | Potency [12] | outcome [13] | max response [14] 3.89% | Potency [15] | Potency [16] | Potency [17] | Potency [19]

CCCCCCCOC(=O)CCC
inactive: Potency [1] | Potency [2] | Potency [3] | outcome [4] | Potency [5] | Potency [6] | activity change, positive = activation [7] -0.487% | Potency [8] | Potency [9] | Potency [20] | Potency [11] | Potency [12] | outcome [13] | max response [14] 4.56% | Potency [15] | Potency [16] | Potency [17] | Potency [18] | Potency [19]

CC/C=C\CCOC(=O)CCCCC
inactive: Potency [1] | Potency [2] | Potency [3] | outcome [4] | Potency [5] | Potency [6] | activity change, positive = activation [7] 5.28% | Potency [8] | Potency [9] | Potency [20] | Potency [12] | max response [14] -9.86% | Potency [15] | Potency [16] | Potency [17] | Potency [18] | Potency [19]

Cc1cccc(C)c1NC(=O)CN1CCCCCC1
inactive: Potency [1] | Potency [2] | Potency [3] | outcome [4] | Potency [5] | Potency [6] | activity change, positive = activation [7] 0.669% [at 42.5 µM] | Potency [8] | Potency [9] | Potency [10] | Potency [20] | Potency [11] | Potency [12] | outcome [13] | max response [14] 5.59% | Potency [15] | Potency [16] | Potency [17] | Potency [18] | Potency [19]

CCN(CC)CC1CCCCN1CC(=O)N1c2ccccc2C(=O)Nc2cccnc21 (centres undefined)
inactive: Potency [1] | Potency [2] | Potency [3] | outcome [4] | Potency [5] | Potency [6] | activity change, positive = activation [7] 8.53% [at 42.5 µM] | Potency [8] | Potency [9] | Potency [10] | Potency [20] | Potency [11] | Potency [12] | outcome [13] | max response [14] 0.471% | Potency [15] | Potency [16] | Potency [17] | Potency [18] | Potency [19]

CCCCC(=O)O[C@]1(C(=O)CO)[C@H](C)C[C@H]2[C@@H]3CCC4=CC(=O)C=C[C@]4(C)[C@@]3(F)[C@@H](O)C[C@@]21C
inactive: Potency [1] | Potency [2] | Potency [3] | outcome [4] | Potency [5] | Potency [6] | activity change, positive = activation [7] -4.32% [at 42.5 µM] | Potency [8] | Potency [9] | Potency [10] | Potency [20] | Potency [11] | Potency [12] | outcome [13] | max response [14] 0.0182% | Potency [15] | Potency [16] | Potency [17] | Potency [19]

CC(=O)OC1C2(C)CCC(C2)C1(C)C (centres undefined)
inactive: Potency [1] | Potency [2] | Potency [3] | outcome [4] | Potency [5] | Potency [6] | activity change, positive = activation [7] -1.44% | Potency [8] | Potency [9] | Potency [10] | Potency [20] | Potency [11] | Potency [12] | outcome [13] | max response [14] -0.0469% | Potency [15] | Potency [16] | Potency [17] | Potency [19]
